Shown are actives, neighbours in structure and some others; about 7.3% of the full set was active somewhere.
KinaseGlo FLuc: blocks Kinase-Glo luciferase, a counter-screen artifact. Q27757. Kinase-Glo luciferase, ATP luminescence, 8 min. Potency, µM (doses to about 38.3 µM), for inactives: top-dose activity change, negative = inhibition, most hits filed as inhibitors. actives 0.28% (n = 200,000). AID 1379; note: % is set by controls: 0 for no effect and ±100 for the full control effect; nearly all actives have a fitted effect of over 60% in size
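Compound is pinned into ATP-containing buffer (10 uM ATP, imidazole pH 7.2, 7 mM MgCl2). Kinase-Glo luciferase reagent is then added. Light output is recorded following an 8-min room-temperature incubation.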
ELG1 genotox: inducers of genotoxicity in HEK293T ELG1-luciferase cells; actives 1.3% (n = 330,000); AID 504466; Potency, µM (highest dose often 46 µM), for inactives: top-dose activity change, positive = activation, most hits filed as activators; HEK293T ELG1-luciferase reporter, luminescence, 16 h; note: % of control where 0% means no effect; nearly all actives have a fitted effect of over 60% in size
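Reporter readout depends on ELG1 protein level, which increases with genetic stress. After 16 hr compound exposure at 37 °C, luciferase activity was quantified using ONE-Glo.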
FLuc modulator: inhibits or activates purified firefly luciferase, miR-21 counter-screen. purified FLuc, Km substrates, luminescence inhibition. Potency, µM (highest dose often 57.5 µM), without a hit: top-dose activity change, negative = inhibition, hits mostly inhibitors. actives 6.9% (n = 360,000). P08659;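 note: plate controls were vehicle for no effect and reference inhibitor for full effect; nearly all actives have a fitted effect of over 55% in size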
Target sequence (P08659 whole entry, looked up): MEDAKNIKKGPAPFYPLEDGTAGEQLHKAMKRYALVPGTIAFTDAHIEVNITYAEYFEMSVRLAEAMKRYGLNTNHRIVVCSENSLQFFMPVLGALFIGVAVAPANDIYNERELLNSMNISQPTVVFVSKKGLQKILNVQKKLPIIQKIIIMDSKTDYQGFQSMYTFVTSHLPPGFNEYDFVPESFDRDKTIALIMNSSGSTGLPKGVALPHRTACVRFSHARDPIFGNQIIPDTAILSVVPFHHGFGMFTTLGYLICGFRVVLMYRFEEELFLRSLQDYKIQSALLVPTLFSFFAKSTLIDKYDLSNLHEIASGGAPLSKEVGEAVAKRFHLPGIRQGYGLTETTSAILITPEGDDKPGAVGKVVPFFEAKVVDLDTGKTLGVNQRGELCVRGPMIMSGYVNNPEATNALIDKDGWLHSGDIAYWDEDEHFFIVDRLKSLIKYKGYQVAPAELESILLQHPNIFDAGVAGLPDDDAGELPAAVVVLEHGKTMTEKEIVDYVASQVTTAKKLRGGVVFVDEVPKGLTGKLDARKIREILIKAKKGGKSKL
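Purified P. pyralis luciferase, 10 nM final, with Km-level 10 uM D-luciferin and 10 uM ATP in 50 mM Tris acetate pH 7.5, 10 mM Mg acetate, 0.01% Tween-20, 0.05% BSA; 6-point qHTS titration about 60 µM downward; luminescence read.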
SMN2 splice enh: SMN2 splice variant enhancement. HEK293 SMN2-luciferase splicing reporter, luminescence, 30-36 h. Potency, µM (doses to about 46.1 µM), inactives show at the top dose activity change, positive = activation, hits mostly activators. actives 2.8% (n = 210,000). AID 1458; note: % of control where 0% means no effect; nearly all actives have a fitted effect of over 55% in size
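HEK293 cells carry an SMN2 […]–luciferase reporter in which exon 7 inclusion puts luciferase in frame. Cells were plated 10-12 h before compound addition, then incubated 30-36 h at 37C. ONE-Glo luminescence was read; sodium butyrate at 4.5 mM final served as control.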
Rab9 prom act: activators of Rab9 promoter; Huh7 Rab9 promoter-luciferase reporter, luminescence, 24 h; Potency, µM (highest dose often 9.22 µM), inactives show at the highest dose activation, negative = inhibition, most hits filed as activators; actives 2.8% (n = 320,000); note: % of control where 0% means no effect; nearly all actives have a fitted effect of over 60% in size
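Using Huh7 cells stably transfected with Rab9 promoter–luciferase, compounds were incubated 24 h at 37 °C, 5% CO2; luciferase luminescence was read 10 min after reagent addition.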
NPC1 prom act: activators of NPC1 promoter; Huh7 NPC1 promoter luciferase reporter, 24 h; Potency, µM (titrated, usually from 9.22 µM), for inactives: at the highest dose activation, hits mostly activators; actives 2.4% (n = 320,000); AID 485313; note: % of control where 0% means no effect; nearly all actives have a fitted effect of over 60% in size
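Quantitative HTS used a cell-based reporter: Huh7 cells stably bearing the NPC1 promoter upstream of luciferase were treated with compounds for 24 h, and promoter activation was read as luminescence.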
* hit, by the source's call; u = inconclusive; x = no result shown; [ ] = another dose, or the depositor's remark. Calls come from the whole dose curve; as a rule, active = well fitted curve in the direction sought with a large enough effect; inconclusive = small, poorly fitted or top-dose-only effect, or another doubt; inactive = no such curve, though single readings can be large; an effect the other way counts as inactive or inconclusive. Potency is the fitted concentration of half-maximal effect.

SMILES	KinaseGlo FLuc	ELG1 genotox	FLuc modulator	SMN2 splice enh	Rab9 prom act	NPC1 prom act
CCCCn1c(SCC(=O)c2ccccc2)nc2c(sc3ccccc32)c1=O	x	x	-5%	x	x	x
CC(C)C(N)C(=O)O (configuration not stated)	x	x	x	-5%	x	x
C/C=C\C=C/C(=O)Nc1cccc(C2=NOC3(C2)C[C@@H](C(N)=O)N(C(=O)COc2ccc(Cl)cc2)C3)c1 (some centres not stated)	x	-3%	15µM*	x	-3%	-2%
CCOc1ccc(-c2nc(-c3ccccc3)no2)cc1OCC	-2%	u	13µM*	-3%	u	u
COC(=O)Cc1c(C)c2ccc3c(c2oc1=O)CN(Cc1ccccc1OC)CO3	x	x	-1%	8%	x	x
COc1ccc(CCC(=O)c2c(O)cc(O[C@@H]3O[C@H](CO)[C@@H](O)[C@H](O)[C@H]3O[C@@H]3O[C@@H](C)[C@H](O)[C@@H](O)[C@H]3O)cc2O)cc1O	x	x	x	9%	x	x
COc1ccc(-c2[nH]c(-c3ccccc3)nc2SCC(=O)Nc2ccc3c(c2)OCO3)cc1	x	x	-17%	1%	x	x
O=C(Nc1cccc(O)c1)C(=O)Nc1ccccn1	4.5µM*	u	1.5µM*	10µM*	3.5µM*	u
COc1cccc(CNC(=O)c2ccc3c(c2)sc2nc(-c4ccccc4)cn23)c1OC	x	x	-2%	x	x	x
COc1ccc(CC(=O)N(Cc2nc(-c3ccc(C)cc3)no2)C(C)C)cc1	x	x	-1%	-36%	x	x
CS(=O)(=O)c1ccccc1C(=O)Nc1nc2ccccc2[nH]1	x	1%	-3%	x	2%	-4%
CC(=O)Nc1cccc(NC(=O)c2ccccc2OCc2ccccc2)c1	x	-21%	-12%	x	3%	-3%
CCCC#Cc1ccc2c(c1)COc1c3ccccc3nn1-2	x	u	1.5µM*	x	0.56µM*	0.89µM*
CN(C)CCCn1cnc2cc(Cl)c(Cl)cc21	-1%[7.66 µM]	x	x	-5%[9.22 µM]	x	x
CCN(Cc1ccncc1)C(=O)CCc1nnc(CCC2CCCCC2)o1	-2%	0%	-11%	x	9%	3%
Fc1cccc(Cl)c1CN1CCN(c2nc3ccccc3s2)CC1	x	15µM*	5.4µM*	x	2.5µM*	2.5µM*
COC[C@H]1OC=C[C@@H](OC)[C@@H]1OC	3%	x	x	5%	x	x
Cc1ccc2c(c1)sc[n+]2Cc1ccccc1	-3%	u	5.4µM*	11%	4%	26%
CC(C)CO[C@H](c1ccc2c(c1)OCO2)[C@H](C)Br	-5%[7.66 µM]	x	x	-7%[9.22 µM]	x	x
Cn1c(NC(=O)/C=C/c2ccco2)cc(=O)n(C)c1=O	-9%	8%	u	-3%	26%	15%
COc1cccc2cc(C(=O)Nc3ccccc3C)/c(=N/O)oc12	x	u	6.7µM*	x	17%[1.84 µM]	u
N[C@@H](CC1=CS(=O)(=O)c2ccc(Cl)cc21)C(=O)O	-3%[7.66 µM]	x	x	7%[9.22 µM]	x	x
Cc1csc(=NC(=O)c2ccccc2)n1Cc1ccco1	6%	1%	u	-26%	17%	13%
COc1ccc(C(=O)O/N=C(\C)c2cnccn2)cc1	-14%	2%	11µM*	7%	-1%	0%
O=C(O)c1cc(N/N=C2/CC(c3ccccc3)Oc3ccccc32)ccc1Cl (configuration not stated)	-2%	10%	27µM*	-3%[1.84 µM]	5%	-1%
SMILES	KinaseGlo FLuc	ELG1 genotox	FLuc modulator	SMN2 splice enh	Rab9 prom act	NPC1 prom act
O=C(Nc1cccc(C(F)(F)F)c1)C1CCCN(S(=O)(=O)c2cccc3nsnc23)C1 (configuration not stated)	x	x	-4%	-19%	x	x
O=C1/C(=C/c2ccncc2)CCc2ccccc21	x	4%	8.5µM*	x	-4%	0%
CC(=O)Nc1cccc(C(=O)N/N=C/c2ccccc2F)c1	u	7.3µM*	1.3µM*	u	0.79µM*	3.2µM*
Cc1cccc(NC(=O)c2cc(-c3cc(Cl)ccc3O)n[nH]2)c1	x	18%	u	x	u	2.2µM*
O=C(O)[C@@H](c1ccccc1)[C@@H](C(=O)O)c1ccccc1	-2%[7.66 µM]	x	x	-8%[9.22 µM]	x	x
N#C/C(=C(/O)c1cccc(F)c1)c1nc2ccccc2s1	x	9%	19µM*	x	u	u
COC1=C(Nc2ccc(OC)cc2)C(=O)c2ccccc2C1=O	-20%	4%	19µM*	u	u	28%
Cc1cccc(NC(=O)c2sc3cccc(Cl)c3c2Cl)c1	x	x	u	8%	x	x
Cc1ccc(NC(=O)c2oc3ccccc3c2C)nc1	x	u	12µM*	x	3.2µM*	3.5µM*
CCCCN(CC)C(=O)c1cc2cc3ccc(OC)cc3nc2o1	-2%	4%	15µM*	-5%	u	u
COc1nc(-c2ccccc2)ccc1-c1noc(-c2ccccc2)n1	-1%	18µM*	24µM*	u	2.8µM*	4µM*
CC(NC(=O)CSc1n[nH]c(-c2ccccc2Cl)n1)c1nc2ccccc2n1C (configuration not stated)	x	x	-9%	x	x	x
O=C(CSc1ccc(-c2nc3ccccc3[nH]2)cn1)Nc1ccc(S(=O)(=O)N2CCCC2)cc1	-2%	-1%	4.8µM*	19%	-2%	-4%
Brc1ccc(-c2ncc(-c3ccccc3)cn2)cc1	-7%	0.82µM*	0.43µM*	7.9µM*	0.71µM*	0.5µM*
Cc1ccc(C(=O)Nc2ccc(N3CCCC3)cc2)cc1	-7%	u	u	11µM*	1.8µM*	u
CCc1ccc(CNCc2c(C(=O)O)n(Cc3ccc(C)cc3)c3cc(C)ccc23)cc1	x	x	-12%	x	x	x
CCN(CC)c1ccc(C=Nc2ccccc2C)c(O)c1	3%	5%	1.3µM*	27%	u	u
CC(C)(C)NC(=O)COC(=O)c1ccccc1OCC(=O)Nc1ccc(Br)cc1	x	1%	1.1µM*	x	u	u
COc1cc(/C=C/c2nc3cc(Cl)ccc3c(=O)n2-c2ccc(C)cc2C)cc(OC)c1OC	x	x	-3%	x	x	x
O=C(/C=C/c1cccs1)Nc1nc(-c2ccccc2)cs1	3%	19%	6.7µM*	-4%	18%	18%
